ChEMBL document CHEMBL3988442, “University of Dundee, Small-Polar-MMV Screening Library” (2021)
For part of these data: Potency and affinity values are given separately.

What was measured:
Design in all cases: scale not given: direction of the effect not stated beside the values
[1] = molecular target: Protein translocase subunit SecA (Escherichia coli (strain K12)) (UniProt P10408); experiment: Assay to Identify E. coli SecA ATPase Inhibitors; format: functional; settings: 30 µM
[2] = molecular target: T1, Ubiquitin-activating enzyme e1, putative (Leishmania donovani (strain BPK282A1)) (UniProt E9BSI1); experiment: Leishmania donovani Ubiquitin Activating Enzyme (LdE1); format: functional; settings: 30 µM
T1 sequence (whole entry): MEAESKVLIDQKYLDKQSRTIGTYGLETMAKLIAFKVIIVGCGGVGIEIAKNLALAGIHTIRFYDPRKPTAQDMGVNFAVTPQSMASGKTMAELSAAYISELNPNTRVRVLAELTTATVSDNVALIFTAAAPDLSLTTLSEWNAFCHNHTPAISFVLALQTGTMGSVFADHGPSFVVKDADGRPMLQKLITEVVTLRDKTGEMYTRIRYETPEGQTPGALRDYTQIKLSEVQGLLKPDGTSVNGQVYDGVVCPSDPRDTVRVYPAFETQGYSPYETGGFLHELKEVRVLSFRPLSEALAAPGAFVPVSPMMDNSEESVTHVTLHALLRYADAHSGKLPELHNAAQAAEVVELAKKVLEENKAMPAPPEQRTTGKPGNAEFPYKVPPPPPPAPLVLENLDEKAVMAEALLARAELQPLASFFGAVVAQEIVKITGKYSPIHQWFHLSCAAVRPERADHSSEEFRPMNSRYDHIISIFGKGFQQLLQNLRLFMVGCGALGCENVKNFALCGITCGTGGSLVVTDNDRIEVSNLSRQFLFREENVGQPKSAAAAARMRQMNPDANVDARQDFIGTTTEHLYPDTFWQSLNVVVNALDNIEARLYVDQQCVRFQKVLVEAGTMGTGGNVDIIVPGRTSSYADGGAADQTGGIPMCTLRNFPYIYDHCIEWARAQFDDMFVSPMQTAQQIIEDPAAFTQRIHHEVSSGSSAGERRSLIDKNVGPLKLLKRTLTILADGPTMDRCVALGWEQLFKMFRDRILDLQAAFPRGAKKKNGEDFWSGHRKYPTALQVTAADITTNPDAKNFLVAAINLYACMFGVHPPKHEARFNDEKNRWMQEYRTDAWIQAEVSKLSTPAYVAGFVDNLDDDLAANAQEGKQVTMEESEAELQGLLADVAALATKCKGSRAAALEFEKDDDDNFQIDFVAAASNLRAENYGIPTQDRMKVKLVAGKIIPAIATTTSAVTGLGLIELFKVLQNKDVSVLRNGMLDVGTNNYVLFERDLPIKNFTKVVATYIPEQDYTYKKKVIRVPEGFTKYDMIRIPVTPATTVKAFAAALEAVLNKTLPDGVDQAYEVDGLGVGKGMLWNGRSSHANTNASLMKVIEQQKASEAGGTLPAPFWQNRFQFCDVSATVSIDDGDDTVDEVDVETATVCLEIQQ

[3] = molecular target: T2, Aspartate--tRNA(Asp/Asn) ligase (Mycobacterium tuberculosis (strain ATCC 25618 / H37Rv)) (UniProt P9WFW3); experiment: Assay for Asp RNA synthetase-1 from Mycobacterium tuberculosis; format: functional; settings: 30 µM; further: in the data most compounds retested in dose-response had high values
T2 sequence (whole entry): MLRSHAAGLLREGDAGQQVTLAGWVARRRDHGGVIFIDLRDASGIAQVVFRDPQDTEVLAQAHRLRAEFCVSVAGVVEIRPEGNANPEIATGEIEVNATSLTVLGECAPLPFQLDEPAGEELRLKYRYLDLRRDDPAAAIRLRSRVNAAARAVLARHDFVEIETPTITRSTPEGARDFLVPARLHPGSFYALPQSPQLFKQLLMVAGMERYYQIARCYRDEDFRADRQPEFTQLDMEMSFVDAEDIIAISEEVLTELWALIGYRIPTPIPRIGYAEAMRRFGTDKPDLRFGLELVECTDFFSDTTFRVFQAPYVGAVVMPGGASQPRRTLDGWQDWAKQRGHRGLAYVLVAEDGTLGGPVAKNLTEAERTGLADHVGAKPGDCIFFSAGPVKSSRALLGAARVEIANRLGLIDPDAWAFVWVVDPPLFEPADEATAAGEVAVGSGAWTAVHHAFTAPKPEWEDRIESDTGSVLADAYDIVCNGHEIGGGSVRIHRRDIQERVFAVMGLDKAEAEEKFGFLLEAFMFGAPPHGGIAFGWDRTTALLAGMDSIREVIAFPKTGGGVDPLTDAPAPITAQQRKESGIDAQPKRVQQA

[4] = molecular target: AMP-activated protein kinase, AMPK (Homo sapiens) (UniProt P54646+O43741+P54619+Q9UGJ0+Q9Y478+Q13131+Q9UGI9); experiment: AMP-dependent Kinase enzyme assay. An in vitro enzyme assay that detects ADP turnover that is directly proportional to AMPK activity. This uses naive AMPK that is activated during the assay with MK-8722; format: functional; settings: 30 µM
[5] = molecular target: Sialic acid-binding Ig-like lectin 9 (Homo sapiens) (UniProt Q9Y336); experiment: Hs-Siglec9 ALPHAscreen SOP 20170721; settings: 10 µM
[6] = tested on: Trypanosoma cruzi; experiment: Trypanosoma cruzi phosphomannomutase and mannose-1-phosphate guanylyltransferase assay; format: functional; settings: 10 µM
[7] = molecular target: T3, Arginase-2, mitochondrial (Homo sapiens) (UniProt P78540); experiment: in vitro enzyme assay to detect the production of urea directly proportional to the activity of Arginase II; format: functional; settings: 33.3 µM; further: in the data most compounds retested in dose-response had high values
T3 sequence (whole entry): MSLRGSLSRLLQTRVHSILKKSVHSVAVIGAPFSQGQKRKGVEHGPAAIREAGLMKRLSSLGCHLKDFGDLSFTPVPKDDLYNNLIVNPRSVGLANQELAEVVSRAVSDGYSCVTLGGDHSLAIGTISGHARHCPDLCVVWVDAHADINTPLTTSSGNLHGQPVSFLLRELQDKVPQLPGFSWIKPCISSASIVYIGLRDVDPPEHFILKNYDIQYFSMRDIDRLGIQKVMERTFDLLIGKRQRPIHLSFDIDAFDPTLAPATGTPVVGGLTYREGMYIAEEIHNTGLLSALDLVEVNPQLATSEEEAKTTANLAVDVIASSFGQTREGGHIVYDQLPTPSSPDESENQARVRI

[8] = molecular target: T4, Proteasome subunit beta (Trypanosoma cruzi) (UniProt O96673); experiment: Trypanosoma cruzi proteasome chymotrypsin-like activity (TcProtChymo) assay.; further: in the data most compounds retested in dose-response had high values; format: functional; settings: 9.37 µM
T4 sequence (whole entry): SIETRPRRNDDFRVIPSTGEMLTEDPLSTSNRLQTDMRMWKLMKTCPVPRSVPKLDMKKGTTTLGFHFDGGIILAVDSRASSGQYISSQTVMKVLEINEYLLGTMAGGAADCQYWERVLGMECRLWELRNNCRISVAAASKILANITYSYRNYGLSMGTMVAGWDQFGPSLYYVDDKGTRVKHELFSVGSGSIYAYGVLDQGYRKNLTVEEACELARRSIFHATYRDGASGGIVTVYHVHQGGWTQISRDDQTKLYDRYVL

[9] = organism: Homo sapiens; experiment: To identify inhibition of the IFN signalling (Jak-Stat) pathway via expression of an eGFP reporter gene under the control of an IFN-stimulated response element (ISRE) containing MxA promoter.; format: functional; settings: 30 µM
[10] = molecular target: Shiga toxin 2 (Escherichia coli O157:H7) (UniProt P09385+P09386); experiment: E. coli 0.157:H7 Shiga Toxin SOP - stx2 screening assay; format: functional; settings: 30 µM
[11] = molecular target: T5, Tyrosyl-tRNA synthetase, putative (Trypanosoma cruzi (strain CL Brener)) (UniProt Q4DSP6); experiment: Trypanosoma cruzi tyrosyl tRNA synthetase (TcYRS) _High Tyrosine SOP; format: functional; settings: 30 µM; further: in the data most compounds retested in dose-response had high values
T5 sequence (whole entry): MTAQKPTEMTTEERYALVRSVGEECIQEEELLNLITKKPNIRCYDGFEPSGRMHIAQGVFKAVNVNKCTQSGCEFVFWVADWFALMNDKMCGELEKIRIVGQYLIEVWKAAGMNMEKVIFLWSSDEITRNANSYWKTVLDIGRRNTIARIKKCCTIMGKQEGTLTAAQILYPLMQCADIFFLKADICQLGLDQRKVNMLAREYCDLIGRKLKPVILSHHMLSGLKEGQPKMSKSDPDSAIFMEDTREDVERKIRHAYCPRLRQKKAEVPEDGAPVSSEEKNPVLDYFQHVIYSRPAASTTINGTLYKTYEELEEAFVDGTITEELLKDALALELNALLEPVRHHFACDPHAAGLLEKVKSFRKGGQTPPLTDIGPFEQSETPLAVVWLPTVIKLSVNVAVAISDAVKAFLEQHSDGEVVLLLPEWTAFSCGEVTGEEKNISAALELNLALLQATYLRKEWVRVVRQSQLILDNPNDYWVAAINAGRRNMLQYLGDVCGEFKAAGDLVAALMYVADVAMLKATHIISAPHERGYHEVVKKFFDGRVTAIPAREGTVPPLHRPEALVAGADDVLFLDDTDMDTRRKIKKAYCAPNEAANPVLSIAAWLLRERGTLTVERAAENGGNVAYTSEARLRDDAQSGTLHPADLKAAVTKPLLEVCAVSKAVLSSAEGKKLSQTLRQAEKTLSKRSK

[12] = molecular target: T5, Tyrosyl-tRNA synthetase, putative (Trypanosoma cruzi (strain CL Brener)); experiment: Trypanosoma cruzi tyrosyl tRNA synthetase (TcYRS) SOP; format: functional; settings: 30 µM
[13] = molecular target: Chromo domain-containing protein 1 (Saccharomyces cerevisiae (strain ATCC 204508 / S288c) (Baker's yeast)) (UniProt P32657); experiment: ScCHD-1 Enzyme Inhibition Assay; format: functional; settings: 30 µM; further: in the data most compounds retested in dose-response had high values
Chromo domain-containing protein 1 (Saccharomyces cerevisiae (strain ATCC 204508 / S288c) (Baker's yeast)), sequence (P32657 whole entry, the tested form may be a part): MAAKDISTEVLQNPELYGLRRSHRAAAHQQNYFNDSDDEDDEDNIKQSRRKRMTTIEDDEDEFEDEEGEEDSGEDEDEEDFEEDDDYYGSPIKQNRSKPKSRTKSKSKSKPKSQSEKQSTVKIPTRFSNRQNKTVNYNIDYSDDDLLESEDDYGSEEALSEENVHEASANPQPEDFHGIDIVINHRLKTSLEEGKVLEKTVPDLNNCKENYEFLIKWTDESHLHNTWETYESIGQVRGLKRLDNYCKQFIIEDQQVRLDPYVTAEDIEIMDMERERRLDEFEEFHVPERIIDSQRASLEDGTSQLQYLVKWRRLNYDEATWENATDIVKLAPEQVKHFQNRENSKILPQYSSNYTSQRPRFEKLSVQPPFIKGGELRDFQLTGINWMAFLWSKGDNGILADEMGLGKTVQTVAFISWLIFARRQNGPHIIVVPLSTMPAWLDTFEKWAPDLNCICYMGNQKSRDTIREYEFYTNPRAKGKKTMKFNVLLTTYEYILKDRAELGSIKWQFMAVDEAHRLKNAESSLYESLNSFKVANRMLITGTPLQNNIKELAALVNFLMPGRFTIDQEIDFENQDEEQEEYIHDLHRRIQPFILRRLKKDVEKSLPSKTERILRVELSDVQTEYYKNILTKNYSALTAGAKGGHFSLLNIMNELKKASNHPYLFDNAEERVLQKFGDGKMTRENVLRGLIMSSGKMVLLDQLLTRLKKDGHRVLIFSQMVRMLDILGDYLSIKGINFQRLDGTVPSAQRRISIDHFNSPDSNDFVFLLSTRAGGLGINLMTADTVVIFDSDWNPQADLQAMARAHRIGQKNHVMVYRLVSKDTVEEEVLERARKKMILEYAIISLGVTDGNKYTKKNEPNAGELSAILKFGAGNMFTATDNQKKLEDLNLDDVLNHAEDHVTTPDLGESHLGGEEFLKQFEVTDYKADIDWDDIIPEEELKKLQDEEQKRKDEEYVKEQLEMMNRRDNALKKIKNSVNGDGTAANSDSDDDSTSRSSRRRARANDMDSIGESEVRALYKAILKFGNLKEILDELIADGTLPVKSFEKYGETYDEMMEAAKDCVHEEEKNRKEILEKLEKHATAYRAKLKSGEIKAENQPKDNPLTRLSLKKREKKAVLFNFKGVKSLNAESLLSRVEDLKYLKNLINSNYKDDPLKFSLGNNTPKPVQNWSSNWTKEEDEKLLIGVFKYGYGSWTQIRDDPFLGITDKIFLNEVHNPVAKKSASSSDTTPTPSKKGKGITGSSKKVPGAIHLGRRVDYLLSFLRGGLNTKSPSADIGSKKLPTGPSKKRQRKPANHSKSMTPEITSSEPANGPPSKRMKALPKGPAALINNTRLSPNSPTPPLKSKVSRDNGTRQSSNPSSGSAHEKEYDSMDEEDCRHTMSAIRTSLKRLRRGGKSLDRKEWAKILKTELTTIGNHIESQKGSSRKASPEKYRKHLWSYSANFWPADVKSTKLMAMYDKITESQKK

Sialic acid-binding Ig-like lectin 9 (Homo sapiens), sequence (Q9Y336 whole entry): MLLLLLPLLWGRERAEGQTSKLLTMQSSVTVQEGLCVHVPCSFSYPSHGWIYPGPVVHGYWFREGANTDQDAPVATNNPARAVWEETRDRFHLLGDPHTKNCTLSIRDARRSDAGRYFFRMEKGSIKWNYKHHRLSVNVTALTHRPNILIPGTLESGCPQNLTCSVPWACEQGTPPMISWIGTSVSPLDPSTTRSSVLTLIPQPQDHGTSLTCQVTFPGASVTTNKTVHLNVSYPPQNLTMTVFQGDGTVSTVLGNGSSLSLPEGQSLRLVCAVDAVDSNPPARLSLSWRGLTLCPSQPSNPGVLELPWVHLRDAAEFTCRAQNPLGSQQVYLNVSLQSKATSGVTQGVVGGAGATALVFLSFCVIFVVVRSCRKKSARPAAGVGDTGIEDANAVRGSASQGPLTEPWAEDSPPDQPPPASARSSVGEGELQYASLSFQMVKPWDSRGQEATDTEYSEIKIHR
Protein translocase subunit SecA (Escherichia coli (strain K12)), sequence (P10408 whole entry): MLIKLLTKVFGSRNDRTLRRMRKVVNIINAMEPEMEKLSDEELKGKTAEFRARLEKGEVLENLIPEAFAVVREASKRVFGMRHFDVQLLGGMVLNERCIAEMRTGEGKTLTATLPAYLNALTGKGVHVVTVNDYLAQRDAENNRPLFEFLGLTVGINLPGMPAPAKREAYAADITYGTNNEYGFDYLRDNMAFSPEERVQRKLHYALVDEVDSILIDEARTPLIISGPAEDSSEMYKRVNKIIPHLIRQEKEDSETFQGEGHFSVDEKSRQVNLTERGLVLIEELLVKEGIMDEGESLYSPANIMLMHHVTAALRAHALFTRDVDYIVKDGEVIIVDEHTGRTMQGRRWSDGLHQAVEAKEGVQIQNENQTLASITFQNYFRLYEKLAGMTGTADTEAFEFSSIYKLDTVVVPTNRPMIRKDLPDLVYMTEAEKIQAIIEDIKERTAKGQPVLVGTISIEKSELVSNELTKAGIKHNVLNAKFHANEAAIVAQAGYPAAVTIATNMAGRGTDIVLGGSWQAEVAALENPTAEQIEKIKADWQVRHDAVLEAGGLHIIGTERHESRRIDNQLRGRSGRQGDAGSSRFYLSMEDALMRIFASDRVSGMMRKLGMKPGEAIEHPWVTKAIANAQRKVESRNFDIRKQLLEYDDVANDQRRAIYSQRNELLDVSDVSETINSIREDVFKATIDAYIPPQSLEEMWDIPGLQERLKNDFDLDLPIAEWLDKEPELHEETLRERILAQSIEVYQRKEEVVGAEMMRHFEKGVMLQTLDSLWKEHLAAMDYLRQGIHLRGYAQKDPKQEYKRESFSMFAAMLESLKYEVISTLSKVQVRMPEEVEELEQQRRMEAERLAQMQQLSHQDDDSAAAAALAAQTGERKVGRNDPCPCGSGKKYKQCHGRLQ

CCN(CC)C(=O)c1ccc(NC(=O)CNc2ccc(F)cc2Cl)cc1
Percent Effect [1]: -1.29%
Percent Effect [2]: 10.5%
Percent Effect [3]: 5.36%
Percent Effect [4]: 5.61%
Percent Effect [5]: 3.25%
Percent Effect [6]: 2.04%
Percent Effect [7]: 0%
Percent Effect [8]: 16.6%
Percent Effect [9]: -29.3%
Percent Effect [10]: -38.1%
Percent Effect [11]: 9.57%
Percent Effect [12]: 15.6%
Percent Effect [13]: -3.17%

CC[C@H](N)Cn1nc(-c2cccs2)oc1=O
Percent Effect [1]: -1.83%
Percent Effect [2]: 9.46%
Percent Effect [3]: 7.37%
Percent Effect [4]: 12%
Percent Effect [5]: -5.1%
Percent Effect [6]: -1.98%
Percent Effect [7]: -1.62%
Percent Effect [8]: 16.7%
Percent Effect [9]: 2.87%
Percent Effect [10]: 5.59%
Percent Effect [11]: 1.07%
Percent Effect [12]: 3.9%
Percent Effect [13]: -13.2%

COc1ccccc1OCC(=O)N1CCN(Cc2noc(C)n2)CC1
Percent Effect [1]: -5.45%
Percent Effect [2]: 13.5%
Percent Effect [3]: 3.51%
Percent Effect [4]: -4.95%
Percent Effect [5]: 22%
Percent Effect [6]: 5.96%
Percent Effect [7]: 5.21%
Percent Effect [8]: 6.09%
Percent Effect [9]: 2.23%
Percent Effect [10]: 3.27%
Percent Effect [11]: 4.3%
Percent Effect [12]: 13.6%
Percent Effect [13]: -7.11%

CCS(=O)(=O)NC[C@]12COC[C@H]1CN(Cc1cc(C)on1)C2
Percent Effect [1]: -3.29%
Percent Effect [2]: 0%
Percent Effect [3]: -3.83%
Percent Effect [4]: 4.08%
Percent Effect [5]: 3.76%
Percent Effect [6]: -0.684%
Percent Effect [7]: 4.14%
Percent Effect [8]: 20.9%
Percent Effect [9]: -25%
Percent Effect [10]: 1.54%
Percent Effect [11]: 5.41%
Percent Effect [12]: 12.8%
Percent Effect [13]: -1.96%

Cc1cc(CN2C[C@@H]3COC[C@]3(CN(C)C)C2)no1
Percent Effect [1]: -1.63%
Percent Effect [2]: -2.7%
Percent Effect [3]: -2.03%
Percent Effect [4]: 7.75%
Percent Effect [5]: 3.28%
Percent Effect [6]: -3.42%
Percent Effect [7]: 1.59%
Percent Effect [8]: 26.4%
Percent Effect [9]: -4.54%
Percent Effect [10]: -2.49%
Percent Effect [11]: 3.24%
Percent Effect [12]: 2.56%
Percent Effect [13]: -2.67%

CCOCC(O)CN1CCN(C(=O)Cc2ccc3c(c2)CCO3)CC1 (configuration not stated)
Percent Effect [1]: 1.74%
Percent Effect [2]: 10.5%
Percent Effect [3]: 0.3%
Percent Effect [4]: 2.16%
Percent Effect [5]: 5%
Percent Effect [6]: -3.76%
Percent Effect [7]: 6.51%
Percent Effect [8]: 21.4%
Percent Effect [9]: 19.4%
Percent Effect [10]: 30.7%
Percent Effect [11]: 3.43%
Percent Effect [12]: 12.2%
Percent Effect [13]: -2.97%

O=C1CC2(CCN(CC3CC3)C2)CN1c1cccnc1 (configuration not stated)
Percent Effect [1]: -0.0321%
Percent Effect [2]: 8.11%
Percent Effect [3]: 1.57%
Percent Effect [4]: -3.31%
Percent Effect [5]: 8.46%
Percent Effect [6]: -5.18%
Percent Effect [7]: 7.2%
Percent Effect [8]: 11.4%
Percent Effect [9]: -22.5%
Percent Effect [10]: -25.7%
Percent Effect [11]: 10.8%
Percent Effect [12]: 11.1%
Percent Effect [13]: -7.21%

COCCN1CCC2(COCc3cnc(N4CCOCC4)nc32)C1 (configuration not stated)
Percent Effect [1]: -9.09%
Percent Effect [2]: 2.67%
Percent Effect [3]: -3.07%
Percent Effect [4]: 7.61%
Percent Effect [5]: -2.45%
Percent Effect [6]: -5.91%
Percent Effect [7]: -2.1%
Percent Effect [8]: 2.03%
Percent Effect [9]: 21.1%
Percent Effect [10]: -12%
Percent Effect [11]: -4.25%
Percent Effect [12]: -1.28%
Percent Effect [13]: -8.27%

c1cnc(NC[C@@H]2CCC[C@@H]3CN(Cc4cccnc4)C[C@@H]32)nc1
Percent Effect [1]: 0.229%
Percent Effect [2]: 10.8%
Percent Effect [3]: -0.324%
Percent Effect [4]: -2.93%
Percent Effect [5]: -7.32%
Percent Effect [6]: 1.56%
Percent Effect [7]: 25.4%
Percent Effect [8]: 15.5%
Percent Effect [9]: 10.2%
Percent Effect [10]: -34.3%
Percent Effect [11]: 13.9%
Percent Effect [12]: 18.3%
Percent Effect [13]: -3%
